The values that follow come from PubChem BioAssay (NCI).

Test systems include NCI-H23 lung; NCI-H226 lung; NCI-H322M lung; HOP-62 NSCLC; NCI-H460 lung; HOP-92 NSCLC; NCI-H522 lung; A549/ATCC NSCLC; 786-0 renal; COLO 205 colon.
Holding throughout (experiment): NCI-60 one-dose screen, 48 h (100 = growth as untreated, 0 = no growth, -100 = all killed)
Conditions in all cases: 10 µM unless noted

The structures appear in SMILES notation. Compounds without any hit were thinned out: in the full panel of roughly 83,000, 20% have a hit.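 Plates (96-well) were seeded with cells, treated with compound at one concentration, and incubated for 48 hours before percent growth was determined.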 Values without a mark were called inactive. The source made the active and inactive calls. The calls were made as follows: active = growth percent below 10; inactive = the rest.

As to `Oc1ccc(CCCCCCc2ccc(O)cc2)cc1`, the growth is 59.5% in the test on NCI-H23 lung; 101% with NCI-H226 lung; 92% with NCI-H322M lung; 80.6% in the test on HOP-62 NSCLC; 46.4% with NCI-H460 lung; 64% in the test on HOP-92 NSCLC. Moreover, the growth with NCI-H522 lung is 56.6%; in the test on A549/ATCC NSCLC it was 47.6%; in the test with 786-0 renal it was 14.2%; with COLO 205 colon it was 103%.

For the compound `NC(=S)N/N=C(/c1cccs1)C1CC1`, the growth was 101% in the test with NCI-H23 lung; 90.5% with NCI-H226 lung; 93% in the test on NCI-H322M lung; 91.8% with HOP-62 NSCLC; 106% in the test on NCI-H460 lung; 107% in the test with HOP-92 NSCLC. Also, the growth is 87.4% in the test on NCI-H522 lung, 63.6% in the test with A549/ATCC NSCLC, 105% in the test with 786-0 renal and 105% in the test with COLO 205 colon.

As to `CCN(CC)Cc1cc(Nc2nc(NC3CCC(N(C)C)CC3)c3ccccc3n2)ccc1OC` (stereo not given), the growth with NCI-H23 lung was 87.8%; with NCI-H226 lung it was 75.5%; in the test with NCI-H322M lung, 76.5%; in the test with HOP-62 NSCLC it was 79.4%; in the test with NCI-H460 lung, 89.7%; in the test on HOP-92 NSCLC, 25.3%. Further, the growth in the test on NCI-H522 lung was 44%; with A549/ATCC NSCLC it was 67.8%; with 786-0 renal, 97.8%; in the test with COLO 205 colon, 12%.

Consider `Cc1cc(C)c2c(n1)sc1c(Nc3ccc(Cl)cc3Cl)ncnc12`, for which the growth is 19% with NCI-H23 lung; 36.2% with NCI-H226 lung; 43.9% with NCI-H322M lung; 2.53% (active) in the test on HOP-62 NSCLC; 9.44% (active) in the test on NCI-H460 lung; 36.2% in the test on HOP-92 NSCLC. The growth in the test on NCI-H522 lung was 30.5%; with A549/ATCC NSCLC, 26.2%; with 786-0 renal it was 10.9%; in the test on COLO 205 colon, 23.3%.

`CC1(C)CC[C@]2(C(=O)N3CCNCC3)CC[C@]3(C)C(=CC[C@@H]4[C@@]5(C)CCC(=O)C(C)(C)[C@@H]5CC[C@]43C)[C@@H]2C1`: the growth in the test on NCI-H23 lung is 103%; in the test on NCI-H226 lung it was 99.4%; in the test on NCI-H322M lung, 108%; in the test with HOP-62 NSCLC, 97.3%; in the test on NCI-H460 lung, 109%; with HOP-92 NSCLC, 109%. Further, the growth with NCI-H522 lung is 94.5%; with A549/ATCC NSCLC, 102%; in the test on 786-0 renal, 102%; in the test with COLO 205 colon, 105%.

With `COc1cc2nccc(Oc3ccc(NC(=O)C4(C(=O)Nc5ccc(F)cc5)CC4)cc3)c2cc1O`, the growth was 57.4% in the test with NCI-H23 lung; 67.1% with NCI-H226 lung; 87.7% in the test with NCI-H322M lung; 57.6% in the test on HOP-62 NSCLC; 48.1% with NCI-H460 lung; 33.4% in the test with HOP-92 NSCLC. In addition, the growth in the test with NCI-H522 lung is 68%; in the test with A549/ATCC NSCLC, 56.4%; in the test on 786-0 renal, 96.2%; in the test on COLO 205 colon it was 91%.

For the compound `CCOC(C)(c1ccc(Cl)cc1)C1CCNCC1` (stereo not given), the growth in the test with NCI-H23 lung was 101%; with NCI-H226 lung, 116%; with NCI-H322M lung, 105%; in the test on HOP-62 NSCLC it was 93.3%; in the test on NCI-H460 lung, 70.3%; in the test on HOP-92 NSCLC, 85.2%. The growth in the test on NCI-H522 lung is 107%; in the test with A549/ATCC NSCLC, 67.9%; in the test on 786-0 renal it was 91.9%; in the test with COLO 205 colon it was 118%.

As to `COc1cc(C2CC(c3cccc(Nc4ccnc5cc(Cl)ccc45)c3)=NN2c2ccc(Cl)cc2)cc(OC)c1OC` (stereo not given), the growth in the test with NCI-H23 lung is 73.8%; with NCI-H226 lung it was 70.6%; in the test on NCI-H322M lung, 81.4%; with HOP-62 NSCLC, 76.7%; in the test with NCI-H460 lung, 36.4%; in the test with HOP-92 NSCLC, 37.5%. In addition, the growth in the test on NCI-H522 lung was 40.6%; with A549/ATCC NSCLC, 57%; in the test with 786-0 renal, 54.5%; in the test on COLO 205 colon, 80.9%.

In the case of `CCCCCCCCCCCCCCCCOc1ccc(S(=O)(=O)N(C)C)cc1[N+](=O)[O-]`, the growth in the test with NCI-H23 lung is 97.4%; in the test on NCI-H226 lung, 104%; with NCI-H322M lung it was 103%; in the test with HOP-62 NSCLC, 49.2%; in the test on NCI-H460 lung it was 118%; with HOP-92 NSCLC, 46.2%. Besides, the growth was 94.5% in the test on NCI-H522 lung, 98.7% with A549/ATCC NSCLC, 67.3% in the test on 786-0 renal and 114% in the test with COLO 205 colon.

For `COc1cc2nccc(Oc3ccc(NC(=O)C4(C(=O)Nc5c(F)cc(F)cc5F)CC4)cc3)c2cc1Oc1ccc(N)cn1`, the growth in the test with NCI-H23 lung was 53.6%; in the test with NCI-H226 lung, 37.7%; in the test on NCI-H322M lung it was 74.8%; in the test with HOP-62 NSCLC, 67.7%; in the test on NCI-H460 lung it was 65.4%; in the test on HOP-92 NSCLC, 2.04% (active). The growth was 55% in the test on NCI-H522 lung, 48% with A549/ATCC NSCLC, 96.5% in the test on 786-0 renal and 44.3% with COLO 205 colon.

With `O=c1cc(-c2ccc3c(c2)OCCO3)oc2cc(Cl)ccc12`, the growth is 61% in the test on NCI-H23 lung; -12.9% (active) in the test on NCI-H226 lung; -6.58% (active) with NCI-H322M lung; 1.84% (active) in the test on HOP-62 NSCLC; -57.9% (active) with NCI-H460 lung; -8.2% (active) with HOP-92 NSCLC. Also, the growth is -12.7% (active) in the test with NCI-H522 lung, 11.2% in the test on A549/ATCC NSCLC, -42.8% (active) in the test with 786-0 renal and 40.7% in the test with COLO 205 colon.

Consider `Oc1ccc(Cl)cc1-c1cc(-c2ccccc2Cl)[nH]n1`, for which the growth in the test on NCI-H23 lung is 47.8%; in the test on NCI-H226 lung, 81.8%; in the test with NCI-H322M lung, 65.1%; in the test on HOP-62 NSCLC, 63.3%; in the test on NCI-H460 lung, 37.1%; with HOP-92 NSCLC, 20.6%. Moreover, the growth with NCI-H522 lung was 27.4%; in the test with A549/ATCC NSCLC, 53.1%; in the test with 786-0 renal it was 84.7%; in the test with COLO 205 colon, 104%.
